Assay results reported in PubChem BioAssay (NCI).
This is part of a sample that, as a whole, favours compounds with a hit. Of some 83,000 tested, about 20% had one in any assay.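 Negative percent growth values reflect cell death: -40 means 40% of the cells present at the start died, and -100 means all died.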 A number with no mark means an inactive call. Active and inactive are the calls of the source.

tested on: NCI-H226 lung; assay: NCI-60 one-dose screen, 48 h (100 = growth as untreated, 0 = no growth, -100 = all killed); conditions: 10 µM unless noted
Procedure: Growth inhibition of the NCI-H226 human Non-Small Cell Lung tumor cell line is measured as a screen for anti-cancer activity. Cells are grown in 96 well plates and exposed to the test compound for 48 hours. Compounds are tested at a single concentration, which is 10^-5 M for most compounds. The reported endpoint is percent growth (GI% or GIPRCNT), where numbers from 0 - 100% represent growth inhibition, and numbers from -100% - 0 represent cell death. For example, a value of 40 represents 60% growth inhibition. A value of 0 means no net growth occurred over the course of the experiment. A value of -40 indicates 40% of cells at the beginning of the experiment died by the end of the experiment. A value of -100 means all cells are dead at the end of the experiment.
NCI-60 Human Tumor Cell Lines Screen was performed using the standard one-dose NCI protocol, which is described in more detail at https://dtp.cancer.gov/discovery_development/nci-60/default.htm.
Compounds with GIPRCNT values below 10 were considered active. Activity score was based on GIPRCNT using the following formula: […]
Score is 0 for GIPRCNT values of 100 or above, 50 for GIPRCNT values of 0, and 100 for GIPRCNT values of -100.

| Structure (SMILES) | growth |
| --- | --- |
| O=C1CCC(NC(=S)Nc2ccccc2)N1 (stereo not given) | 103% |
| O=C(O)c1ccc[n+](CC(=O)N2CCN(c3cc4c(cc3F)c(=O)c(C(=O)O)cn4C3CC3)CC2)c1 | 93.7% |
| CN1C2CCC1CN(c1cnc(C(=O)Nc3cc(F)cc4cccnc34)cn1)C2 | 88.9% |
| NC(=O)CN1CCN(c2ccccc2Cl)CC1 | 102% |
| O=S(=O)(NCCCNc1nccc(-c2c(-c3ccc(F)c(O)c3)nc3sccn23)n1)c1ccc(F)cc1 | 11% |
| COc1cc2nc(-c3ccc(C#N)cc3)[nH]c(=O)c2cc1OC | 91.4% |
| Cc1cc(Nc2cccc(C(F)(F)F)c2)n2c(nc3ccccc32)c1C#N | 40.1% |
| FC(F)(F)Oc1cccc(-c2cc(NCCCCCCNc3cc(-c4cccc(OC(F)(F)F)c4)nc4ccc(N5CCCC5)cc34)c3cc(N4CCCC4)ccc3n2)c1 | 68.5% |
| CCCC1C(C(=O)OCC)=C(N)Oc2cc(O)ccc21 (stereo not given) | 78.9% |
| CCCCCCN(C)Cc1ccc(OCCOc2ccc(CN(C)CCCCCC)cc2)cc1 | 50% |
| CCCCCCCCN1C(=O)/C(=c2\sc3n(c2=O)C2C(NN=3)N(CC)C(=O)N2CC)c2ccccc21 (stereo not given) | 91.9% |
| COc1ccccc1-c1c(-c2ccc(Cl)cc2)c2cc3c(cc2[nH]c1=O)OCCO3 | 84% |
| COc1ccc(C2CC(n3nnnc3-c3ccccc3)=NN2)cc1 (stereo not given) | 75.1% |
| C=C1C(=O)O[C@H]2[C@H]1CC/C(COC(=O)/C=C/c1c[nH]c3ccccc13)=C\CC[C@@]1(C)O[C@@H]21 | -71.4% (active) |
| CC(C)Cc1ccc(C(C)C(=O)NCc2c[nH]c3ccc(Cl)cc23)cc1 (stereo not given) | 92.3% |
| Cn1c2c(Cl)c(Cl)ccc2c2cc(N)[nH]c(=O)c21 | 59.2% |
| Nc1nc(SN=Nc2ccc(S(N)(=O)=O)cc2)c2[nH]cnc2n1 | 37.3% |
| CN1CCN(CCCOc2ccc3ncnc(Nc4ccc(Oc5cccc(C(F)(F)F)c5)c(Cl)c4)c3c2)CC1 | 85.6% |
| NC(=S)N/N=C/c1ccc(OC(=O)COc2cc(Cl)c(Cl)cc2Cl)cn1 | 84.6% |
| NNC(=O)/C(=C\c1ccc([N+](=O)[O-])cc1)CC(=O)c1ccc(Cl)c(Cl)c1 | 69.2% |

| Structure (SMILES) | growth |
| --- | --- |
| O=C1Nc2ccccc2/C1=C\c1cccc(/C=C2/C(=O)Nc3ccccc32)n1 | 2.74% (active) |
| COc1ccccc1/C=C1\Oc2cc(OCCCN3CCCC3)ccc2C1=O | 98.7% |
| Cc1ccccc1-c1cc(Cc2ccc(F)cc2)c(=O)[nH]n1 | 105% |
| O=C(OCc1nc2nc(Cl)nc(N3CCOCC3)c2[nH]1)n1ccnc1 | -67.6% (active) |
| CCC1(CC)NC(=O)c2c(c3ccc(Cl)c(Cl)c3n2C)C1C#N (stereo not given) | 95.6% |
| O=C(O)/C=C\C(=O)N1C/C(=C\c2ccccc2Cl)C(=O)/C(=C/c2ccccc2Cl)C1 | -85% (active) |
| COc1cc(/C=C/C(=O)c2ccc(Nc3ncnc4ccccc34)cc2)cc(OC)c1 | 80.2% |
| CCN1C(=O)/C(=c2\sc3n(c2=O)NC2C(N=3)N(CC)C(=O)N2CC)c2ccccc21 (stereo not given) | 102% |
| N#Cc1c(Nc2ccccc2)nn2cc(-c3nc4ccccc4s3)c(N)nc12 | 65.6% |
| COc1cc2nc(-c3ccc(C(F)(F)F)cc3)cc(OCCCN3CCCCC3)c2cc1OC | -11.8% (active) |
| COc1ccc(C(=O)c2cc3c(N)c(C(=O)Nc4ccc(Br)cc4)sc3nc2C)cc1 | 38.5% |
| Cc1nc2sc(C(=O)Nc3cccc(Br)c3)c(N)c2cc1C(=O)c1ccc(C(F)(F)F)cc1 | 92% |
| COc1ccc(C(=O)c2cc3c(N)c(C(=O)Nc4cccc(Cl)c4)sc3nc2C)cc1 | 61.9% |
| Cn1ncc2c(Nc3ccccc3Cl)nc(Cl)nc21 | 88.4% |
| CC1(C)[C@H](O)CC[C@]2(C)[C@@H]1CC[C@@]13C[C@@H](CC[C@H]12)[C@@](O)(CO)C3 | 99.7% |
| COc1cccc(CCC(=O)c2cc3c(N)c(C(=O)Nc4cccc(Cl)c4C)sc3nc2C)c1 | 45.7% |
| COc1cc(NCCCN(CC(C)C)C2CCCC2)c2ncccc2c1 | 58.3% |
| Cc1nc2sc(C(=O)Nc3ccccc3)c(N)c2cc1C(=O)c1ccc(C(F)(F)F)cc1 | 99.6% |
| C=C1C(=O)O[C@H]2[C@H]1CC/C(COC(=O)CCCc1c[nH]c3ccccc13)=C\CC[C@@]1(C)O[C@@H]21 | 76.7% |
| CS(=O)(=O)OCCN(CCOS(C)(=O)=O)c1ccc(/C=N/Nc2ccc([N+](=O)[O-])cc2[N+](=O)[O-])cc1 | 81.4% |
